Source: ChEMBL document CHEMBL3988442, “University of Dundee, Small-Polar-MMV Screening Library” (2021)
For some assays here: Entries with a potency or affinity are not part of this list.

Experiments:
Design in all cases: scale not given: direction of the effect not stated beside the values
[1] = biological target: Protein translocase subunit SecA (Escherichia coli (strain K12)) (UniProt P10408); assay: Assay to Identify E. coli SecA ATPase Inhibitors; format: functional; settings: 30 µM
[2] = biological target: T1, Ubiquitin-activating enzyme e1, putative (Leishmania donovani (strain BPK282A1)) (UniProt E9BSI1); assay: Leishmania donovani Ubiquitin Activating Enzyme (LdE1); format: functional; settings: 30 µM
T1 sequence (whole entry): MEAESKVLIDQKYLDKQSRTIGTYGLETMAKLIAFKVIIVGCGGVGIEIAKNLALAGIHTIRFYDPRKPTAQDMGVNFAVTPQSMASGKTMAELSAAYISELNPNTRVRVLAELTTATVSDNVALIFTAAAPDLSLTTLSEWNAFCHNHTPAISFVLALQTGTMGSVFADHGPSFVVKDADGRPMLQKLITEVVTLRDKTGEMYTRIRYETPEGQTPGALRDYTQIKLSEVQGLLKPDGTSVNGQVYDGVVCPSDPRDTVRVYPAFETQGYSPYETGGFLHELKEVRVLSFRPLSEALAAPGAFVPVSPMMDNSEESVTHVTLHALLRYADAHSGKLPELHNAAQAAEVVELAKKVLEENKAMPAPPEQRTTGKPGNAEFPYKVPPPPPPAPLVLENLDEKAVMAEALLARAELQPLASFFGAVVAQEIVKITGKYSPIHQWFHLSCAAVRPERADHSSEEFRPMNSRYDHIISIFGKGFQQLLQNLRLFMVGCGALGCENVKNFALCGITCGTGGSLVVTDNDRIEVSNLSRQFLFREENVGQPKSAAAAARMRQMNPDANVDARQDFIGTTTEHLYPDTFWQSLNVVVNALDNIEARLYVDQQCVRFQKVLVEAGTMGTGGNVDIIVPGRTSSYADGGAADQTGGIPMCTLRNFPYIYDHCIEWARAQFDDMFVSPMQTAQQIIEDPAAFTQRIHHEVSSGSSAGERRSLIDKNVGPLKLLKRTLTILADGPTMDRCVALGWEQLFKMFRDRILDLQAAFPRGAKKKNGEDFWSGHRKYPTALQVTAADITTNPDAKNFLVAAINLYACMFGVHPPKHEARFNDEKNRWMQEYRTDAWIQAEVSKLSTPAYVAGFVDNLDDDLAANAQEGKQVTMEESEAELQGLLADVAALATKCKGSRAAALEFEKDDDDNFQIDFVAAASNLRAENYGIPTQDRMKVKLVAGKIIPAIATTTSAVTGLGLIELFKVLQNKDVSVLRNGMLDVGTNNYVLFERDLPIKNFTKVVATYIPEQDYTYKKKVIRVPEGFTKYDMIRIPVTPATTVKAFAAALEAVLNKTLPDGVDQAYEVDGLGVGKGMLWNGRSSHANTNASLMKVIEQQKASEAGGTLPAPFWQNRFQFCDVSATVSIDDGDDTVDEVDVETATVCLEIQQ

[3] = biological target: AMP-activated protein kinase, AMPK (Homo sapiens) (UniProt P54646+O43741+P54619+Q9UGJ0+Q9Y478+Q13131+Q9UGI9); assay: AMP-dependent Kinase enzyme assay. An in vitro enzyme assay that detects ADP turnover that is directly proportional to AMPK activity. This uses naive AMPK that is activated during the assay with MK-8722; format: functional; settings: 30 µM
[4] = biological target: Sialic acid-binding Ig-like lectin 9 (Homo sapiens) (UniProt Q9Y336); assay: Hs-Siglec9 ALPHAscreen SOP 20170721; settings: 10 µM
Chain of Sialic acid-binding Ig-like lectin 9 (Homo sapiens) (Q9Y336 whole entry): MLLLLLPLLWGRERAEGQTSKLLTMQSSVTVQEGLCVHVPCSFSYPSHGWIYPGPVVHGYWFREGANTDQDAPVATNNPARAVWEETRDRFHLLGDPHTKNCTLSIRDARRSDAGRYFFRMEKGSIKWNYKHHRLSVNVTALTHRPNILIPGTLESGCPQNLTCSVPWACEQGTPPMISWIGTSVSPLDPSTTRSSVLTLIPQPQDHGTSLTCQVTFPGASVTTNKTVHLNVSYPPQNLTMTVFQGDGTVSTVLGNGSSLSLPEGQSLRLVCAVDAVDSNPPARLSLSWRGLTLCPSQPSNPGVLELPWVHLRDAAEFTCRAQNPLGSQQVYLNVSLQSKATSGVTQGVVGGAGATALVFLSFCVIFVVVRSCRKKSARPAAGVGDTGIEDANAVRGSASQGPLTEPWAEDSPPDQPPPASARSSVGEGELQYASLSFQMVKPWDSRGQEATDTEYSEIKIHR

[5] = test system: Trypanosoma cruzi; assay: Trypanosoma cruzi phosphomannomutase and mannose-1-phosphate guanylyltransferase assay; format: functional; settings: 10 µM
[6] = biological target: T2, Arginase-2, mitochondrial (Homo sapiens) (UniProt P78540); assay: in vitro enzyme assay to detect the production of urea directly proportional to the activity of Arginase II; format: functional; settings: 33.3 µM; further: in the data most compounds retested in dose-response had high values
T2 sequence (whole entry): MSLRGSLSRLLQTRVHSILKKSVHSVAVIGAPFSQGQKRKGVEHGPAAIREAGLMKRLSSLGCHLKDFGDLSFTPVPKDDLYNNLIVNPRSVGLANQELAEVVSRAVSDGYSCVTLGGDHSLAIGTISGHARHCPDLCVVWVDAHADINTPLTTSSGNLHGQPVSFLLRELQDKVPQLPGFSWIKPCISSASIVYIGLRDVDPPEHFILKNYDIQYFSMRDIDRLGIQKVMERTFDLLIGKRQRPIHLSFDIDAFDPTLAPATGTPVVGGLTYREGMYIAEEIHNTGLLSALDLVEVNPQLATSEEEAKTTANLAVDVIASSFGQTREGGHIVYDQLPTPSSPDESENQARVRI

[7] = biological target: T3, Proteasome subunit beta (Trypanosoma cruzi) (UniProt O96673); assay: Trypanosoma cruzi proteasome chymotrypsin-like activity (TcProtChymo) assay.; further: in the data most compounds retested in dose-response had high values; format: functional; settings: 9.37 µM
T3 sequence (whole entry): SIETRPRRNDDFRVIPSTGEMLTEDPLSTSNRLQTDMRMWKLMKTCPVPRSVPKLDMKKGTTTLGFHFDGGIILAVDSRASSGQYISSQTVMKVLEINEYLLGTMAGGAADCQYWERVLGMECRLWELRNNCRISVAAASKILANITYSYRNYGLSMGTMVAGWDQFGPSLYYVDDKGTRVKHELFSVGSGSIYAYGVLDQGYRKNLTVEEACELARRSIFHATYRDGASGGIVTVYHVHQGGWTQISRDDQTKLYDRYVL

[8] = species: Homo sapiens; assay: To identify inhibition of the IFN signalling (Jak-Stat) pathway via expression of an eGFP reporter gene under the control of an IFN-stimulated response element (ISRE) containing MxA promoter.; format: functional; settings: 30 µM
[9] = biological target: T4, Tyrosyl-tRNA synthetase, putative (Trypanosoma cruzi (strain CL Brener)) (UniProt Q4DSP6); assay: Trypanosoma cruzi tyrosyl tRNA synthetase (TcYRS) _High Tyrosine SOP; format: functional; settings: 30 µM; further: in the data most compounds retested in dose-response had high values
T4 sequence (whole entry): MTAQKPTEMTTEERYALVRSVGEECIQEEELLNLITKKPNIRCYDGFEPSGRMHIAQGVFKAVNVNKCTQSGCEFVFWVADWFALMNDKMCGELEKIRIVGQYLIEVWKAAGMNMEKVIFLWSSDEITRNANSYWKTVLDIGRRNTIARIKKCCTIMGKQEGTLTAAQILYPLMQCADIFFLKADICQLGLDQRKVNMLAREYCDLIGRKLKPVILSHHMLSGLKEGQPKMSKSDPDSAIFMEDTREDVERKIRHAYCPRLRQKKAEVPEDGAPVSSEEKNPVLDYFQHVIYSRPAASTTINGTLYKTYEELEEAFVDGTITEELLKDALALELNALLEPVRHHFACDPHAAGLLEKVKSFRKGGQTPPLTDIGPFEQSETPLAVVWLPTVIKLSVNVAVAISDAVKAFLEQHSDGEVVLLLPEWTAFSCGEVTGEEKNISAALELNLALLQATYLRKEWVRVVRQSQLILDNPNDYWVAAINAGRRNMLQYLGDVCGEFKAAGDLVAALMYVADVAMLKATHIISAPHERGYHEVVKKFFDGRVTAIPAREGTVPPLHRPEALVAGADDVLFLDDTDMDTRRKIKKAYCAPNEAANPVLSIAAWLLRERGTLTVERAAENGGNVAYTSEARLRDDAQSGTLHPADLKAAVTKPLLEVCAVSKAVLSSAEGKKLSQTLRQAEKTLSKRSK

[10] = biological target: T4, Tyrosyl-tRNA synthetase, putative (Trypanosoma cruzi (strain CL Brener)); assay: Trypanosoma cruzi tyrosyl tRNA synthetase (TcYRS) SOP; format: functional; settings: 30 µM
[11] = biological target: Chromo domain-containing protein 1 (Saccharomyces cerevisiae (strain ATCC 204508 / S288c) (Baker's yeast)) (UniProt P32657); assay: ScCHD-1 Enzyme Inhibition Assay; format: functional; settings: 30 µM; further: in the data most compounds retested in dose-response had high values
Chain of Chromo domain-containing protein 1 (Saccharomyces cerevisiae (strain ATCC 204508 / S288c) (Baker's yeast)) (P32657 whole entry, the tested form may be a part): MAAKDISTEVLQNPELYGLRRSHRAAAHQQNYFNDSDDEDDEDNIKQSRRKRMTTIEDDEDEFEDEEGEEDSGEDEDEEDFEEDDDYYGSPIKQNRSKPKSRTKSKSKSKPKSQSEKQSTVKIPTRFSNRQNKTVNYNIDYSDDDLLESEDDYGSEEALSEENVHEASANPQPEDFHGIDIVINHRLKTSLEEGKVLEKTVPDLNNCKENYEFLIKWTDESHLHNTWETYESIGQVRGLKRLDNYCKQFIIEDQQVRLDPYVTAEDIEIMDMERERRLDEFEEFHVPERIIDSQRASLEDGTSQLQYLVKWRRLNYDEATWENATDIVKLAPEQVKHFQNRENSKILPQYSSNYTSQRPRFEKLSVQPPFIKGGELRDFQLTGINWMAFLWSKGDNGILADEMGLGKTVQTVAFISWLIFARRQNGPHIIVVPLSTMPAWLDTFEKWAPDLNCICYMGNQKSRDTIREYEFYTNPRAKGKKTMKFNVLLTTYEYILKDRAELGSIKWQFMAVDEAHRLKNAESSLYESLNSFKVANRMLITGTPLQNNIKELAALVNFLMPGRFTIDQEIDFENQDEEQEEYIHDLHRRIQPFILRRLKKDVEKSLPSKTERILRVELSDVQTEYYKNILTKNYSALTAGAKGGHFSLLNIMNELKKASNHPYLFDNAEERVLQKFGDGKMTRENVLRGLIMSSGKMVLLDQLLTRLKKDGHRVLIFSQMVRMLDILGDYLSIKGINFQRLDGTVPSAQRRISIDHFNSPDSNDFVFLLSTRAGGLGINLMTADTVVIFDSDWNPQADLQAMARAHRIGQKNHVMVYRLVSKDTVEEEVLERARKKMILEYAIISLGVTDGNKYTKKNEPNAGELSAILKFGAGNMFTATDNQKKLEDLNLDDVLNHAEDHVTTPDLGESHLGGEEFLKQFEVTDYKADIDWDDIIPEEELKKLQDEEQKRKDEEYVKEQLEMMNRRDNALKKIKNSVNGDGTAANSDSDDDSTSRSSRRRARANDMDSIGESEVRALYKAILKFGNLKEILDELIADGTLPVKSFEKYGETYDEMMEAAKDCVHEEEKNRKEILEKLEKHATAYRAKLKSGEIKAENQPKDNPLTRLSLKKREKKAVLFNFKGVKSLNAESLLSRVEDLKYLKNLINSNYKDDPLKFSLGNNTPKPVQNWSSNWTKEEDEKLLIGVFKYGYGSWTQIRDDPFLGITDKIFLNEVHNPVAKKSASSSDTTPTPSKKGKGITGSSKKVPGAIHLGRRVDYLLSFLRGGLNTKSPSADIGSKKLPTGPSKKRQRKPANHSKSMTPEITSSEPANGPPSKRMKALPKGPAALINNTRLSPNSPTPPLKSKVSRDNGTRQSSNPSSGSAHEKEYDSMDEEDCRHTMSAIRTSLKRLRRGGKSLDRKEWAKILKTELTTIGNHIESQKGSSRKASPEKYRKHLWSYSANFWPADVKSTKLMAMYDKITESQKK

Chain of Protein translocase subunit SecA (Escherichia coli (strain K12)) (P10408 whole entry): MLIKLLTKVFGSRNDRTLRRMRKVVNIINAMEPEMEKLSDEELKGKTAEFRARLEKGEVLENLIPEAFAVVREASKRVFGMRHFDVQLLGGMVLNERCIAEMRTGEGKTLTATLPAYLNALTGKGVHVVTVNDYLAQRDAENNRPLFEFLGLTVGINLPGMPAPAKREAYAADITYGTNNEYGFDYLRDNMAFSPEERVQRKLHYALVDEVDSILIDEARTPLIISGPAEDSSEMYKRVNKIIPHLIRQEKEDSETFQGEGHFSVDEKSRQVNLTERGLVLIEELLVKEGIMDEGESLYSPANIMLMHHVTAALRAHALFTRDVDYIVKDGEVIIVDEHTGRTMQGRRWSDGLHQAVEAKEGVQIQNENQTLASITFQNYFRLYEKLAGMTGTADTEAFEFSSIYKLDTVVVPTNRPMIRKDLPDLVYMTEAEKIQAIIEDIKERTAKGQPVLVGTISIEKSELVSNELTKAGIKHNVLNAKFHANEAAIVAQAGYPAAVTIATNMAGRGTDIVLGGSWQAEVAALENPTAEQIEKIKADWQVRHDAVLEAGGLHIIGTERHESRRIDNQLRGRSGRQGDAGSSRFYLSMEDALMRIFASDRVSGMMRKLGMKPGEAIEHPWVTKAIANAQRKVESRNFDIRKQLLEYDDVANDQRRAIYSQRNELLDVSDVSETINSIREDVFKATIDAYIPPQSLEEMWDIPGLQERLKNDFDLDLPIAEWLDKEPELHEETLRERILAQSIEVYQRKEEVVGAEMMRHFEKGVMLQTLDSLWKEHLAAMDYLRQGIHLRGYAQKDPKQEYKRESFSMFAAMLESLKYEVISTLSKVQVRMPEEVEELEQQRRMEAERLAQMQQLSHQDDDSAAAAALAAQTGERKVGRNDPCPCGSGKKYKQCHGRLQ

| SMILES | Percent Effect [1] [%] | Percent Effect [2] [%] | Percent Effect [3] [%] | Percent Effect [4] [%] | Percent Effect [5] [%] | Percent Effect [6] [%] | Percent Effect [7] [%] | Percent Effect [8] [%] | Percent Effect [9] [%] | Percent Effect [10] [%] | Percent Effect [11] [%] |
| --- | --- | --- | --- | --- | --- | --- | --- | --- | --- | --- | --- |
| CCn1cc(NC(=O)NCC2(N3CCOCC3)CCSC2)cn1 (configuration not stated) | -1.63 | 13.5 | 2.58 | 16.6 | 1.74 | 13.8 | 17.2 | -1.24 | 6.88 | 7.32 | -4.92 |
| O=C(NC[C@@H]1CCCN1)c1cc(COc2cccc(C(F)(F)F)c2)[nH]n1 | -1.63 | 9.72 | -0.951 | 10.3 | 2.62 | 21.6 | 6.32 | -13.9 | 4.21 | 7.69 | -1.17 |
| Cc1nc(C)c(CC(=O)Nc2nnc(C)s2)c(=O)[nH]1 | -0.0632 | -13.2 | -1.32 | 2.92 | 2.82 | 1.15 | 7.85 | 0.477 | 4.41 | 21.9 | -10.9 |
| CC1CN(CC(=O)Nc2nncs2)CCN1Cc1nccn1C (configuration not stated) | -6.24 | 8.11 | -5.38 | -3.66 | -2.69 | 0.924 | 4.67 | 12 | 4.95 | 6.1 | 8.11 |
| CC(C)NC(=O)N1CCN(CC2CC2)CC2(CC(=O)N(C)C2)C1 (configuration not stated) | 0.576 | -10.8 | 3.4 | -6.25 | 0 | 1.25 | 7.02 | -5.18 | 82.2 | -6.1 | 16.8 |
| CNC(=O)CS(=O)(=O)C1CCN(S(=O)(=O)C2CC2)CC1 | -3.71 | 0 | -0.0113 | -2.43 | 0.979 | 1.36 | 4.79 | 3.03 | 3.23 | 5 | -0.451 |
| COCCN1CC[C@@H](O)[C@@H]1Cc1ccccc1 | 1.28 | 6.67 | 2.24 | 0.614 | -10.4 | -8.63 | 10.7 | -7.47 | 2.12 | 0 | -7.73 |
| CNC(=O)CSc1nc2c(cnn2Cc2ccc(F)cc2)c(=O)[nH]1 | -1.62 | 11 | 8.78 | 2.62 | -3.33 | 0 | 16.5 | 33.3 | 0 | 10 | -6.75 |
| O=C(Nc1cnn(CCN2CCOCC2)c1)c1ccccn1 | -3.13 | 10.5 | 3.43 | 9.01 | 3.38 | 0 | 5.85 | -7.34 | 5.39 | 12.2 | 0.887 |
| COc1ccccc1C(=O)N1Cc2cc(C)ccc2OCC1CN(C)C (configuration not stated) | -0.165 | 6.76 | 11.3 | -7.4 | -7.91 | -1.62 | 14.5 | 14.6 | 2.15 | 3.9 | -11.2 |
| COc1cccc(C)c1C(=O)N1C[C@@H](CN(C)C)[C@@H](CO)C1 | -3.79 | 5.2 | -2.32 | 7.05 | 2.26 | -2.76 | 9.15 | -12.3 | 6.45 | 11.1 | -0.303 |
| CNC(=O)NC(=O)Cn1cc(-c2ccccc2)cn1 | -4.72 | 6.33 | 12.6 | 5.24 | -5.03 | -1.07 | 8.23 | 17.1 | 2.08 | 10.1 | -4.57 |
| CN1CCC(CCNC(=O)c2ccc(N(C)S(C)(=O)=O)cc2Cl)CC1 | -4.43 | -10.4 | -1.14 | 0.479 | -3.44 | 29 | 6.16 | -1.88 | 0 | -3.7 | 2.38 |
| COC(C(=O)N1CCCN(Cc2cscn2)CC1)c1ccccc1 (configuration not stated) | -0.131 | 21.1 | -3.46 | -3.88 | 4.89 | -5.36 | 23.2 | 6.84 | 5.39 | 24.4 | -9.91 |
| Cc1nccc(CNC(=O)NCCOc2ccc(F)c(F)c2)n1 | -4.87 | 0 | -0.557 | 27.5 | 4.25 | -1.43 | 14.8 | 8.46 | 4.76 | 9.76 | -9.47 |
| O=C1CC(c2ccccc2F)c2c(n3ccsc3nc2=O)N1 (configuration not stated) | -2.59 | 9.33 | 1.41 | 7.25 | 2.95 | -5.46 | 7.76 | 2.76 | 4.23 | 12.8 | -9.93 |
| CC(=O)Nc1nc(C(=O)NC(C)c2ccc(F)cc2)cs1 (configuration not stated) | -2.72 | 15.6 | 16.6 | -7.49 | 6.76 | -9.05 | 11.1 | -15.4 | 8.57 | 21.2 | -24.3 |
| O=C(CCCOCc1ccccc1)N1CCCC1c1ccccn1 (configuration not stated) | -2.89 | 0 | -0.0464 | -0.638 | 2.55 | 7.99 | 5 | -30.4 | 0.493 | 3.8 | -2.69 |
| O=C(CN1CCCCC1Cn1cncn1)NC1CCN(C2CC2)CC1 (configuration not stated) | -0.975 | -2.7 | -4.13 | 22.5 | 3.28 | -1.43 | 5.86 | 2.27 | 2.65 | 7.32 | -11.3 |
| Cn1c(Cn2ccnc2)nnc1C1CCCN(C2CCCCC2)C1 (configuration not stated) | -3.14 | 8.11 | 5.59 | 1.26 | 1.93 | 2.38 | 3.1 | -7.16 | 5.82 | 19.5 | -3.83 |
| Cc1nn(C)c(N(C)C)c1CNCC(O)COc1ccc(F)cc1 (configuration not stated) | -3.9 | 2.74 | -7.44 | -8.06 | -1.57 | 0.909 | 12.2 | -14.5 | 4.3 | 12.5 | -3.3 |
| O=C(NCc1cccnc1)C1CC(=O)N(CC2CC2)C1 (configuration not stated) | -5.33 | 15.6 | -0.688 | -14.6 | 6.37 | -1.05 | 17.7 | 4.16 | 4.76 | 21.2 | -21.7 |
